# High-throughput results: PubChem, several laboratories
# Rpn11 inh – inhibitors of human proteasome Rpn11; O00487; human 26S proteasome, Ub4-pepOG fluorescence polarization; 20S core pre-blocked with epoxomicin; inhibition, % at 20 µM; actives 0.59% (n = 360,000);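 active means inhibition at 20 µM, scaled to each plate's controls, above about 33%, limit read from the data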
# EBNA-1 inh – blocks EBNA-1 binding to DNA; EBNA-1 DNA binding, fluorescence polarization; inhibition, % at 14.8 µM; actives 0.34% (n = 300,000); in the data active means inhibition above about 28%
# ZTA counter – counter-screen for EBNA-1 inhibitors: inhibitors of Epstein-Barr virus ZTA; ZTA-DNA binding, fluorescence polarization; inhibition, % at 11 µM; actives 0.15% (n = 320,000); in the data active means inhibition above about 33%
# Target sequence (P03206 whole entry, looked up): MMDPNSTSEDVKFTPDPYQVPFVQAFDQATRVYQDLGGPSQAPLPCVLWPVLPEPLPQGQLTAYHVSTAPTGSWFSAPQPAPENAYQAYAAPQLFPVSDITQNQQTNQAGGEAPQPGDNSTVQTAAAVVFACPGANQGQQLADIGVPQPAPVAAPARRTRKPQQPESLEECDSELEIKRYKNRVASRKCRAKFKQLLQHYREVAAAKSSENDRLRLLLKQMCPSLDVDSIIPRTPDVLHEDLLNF
# NR3A LBD binder – NR3A (human) ligand-binding domain modulation; NR3A LBD differential scanning fluorimetry, Tm shift; 0% = protein alone, 100% = glycine-bound protein; Tm shift relative to glycine control, % at 25 µM; actives 2.5% (n = 340,000);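 active means melting temperature shift of at least 10% of the positive control shift, at one fixed dose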
# TPT1 inh – blocks Candida albicans tRNA 2'-phosphotransferase; inhibition, % at 5 µM; actives 0.81% (n = 300,000); AID 1962; recombinant caTPT1, FP RNA substrate dephosphorylation;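 active means inhibition above the mean of all tested compounds plus 3 SD, set per screening campaign, cut at about 24% in these data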;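 further: plate controls were DMSO alone for no effect and ferristatin control at 100 nM for full effect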
# dFosB activator – mouse delta FosB homodimer activation; P13346; purified delta FosB, TAMRA-CDK5 oligo fluorescence polarization; percent of positive-control signal above neutral wells; activation, % at 25 µM; actives 0.99% (n = 340,000); AID 493131;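 active means mean activation above about 17%, with every replicate also reaching it, limit read from the data, passing the limit was not always enough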
# Starred values were filed as active, the others as inactive; x = no result given; ! = repeats disagree. Compounds with a hit are over-represented: about 4.5% of the library has one in this group of screens.
SMILES,Rpn11 inh,EBNA-1 inh,ZTA counter,NR3A LBD binder,TPT1 inh,dFosB activator
CN(C(=O)CSc1n[nH]c(-c2cccs2)n1)C1CCS(=O)(=O)C1 (stereo unspecified),1,-13,14,-2,-1,0
CNc1ccc(/C=C/C(=O)c2ccc(C)cc2)cc1[N+](=O)[O-],33,-5,6,21*,1,-8
COc1cc(/C=C(/C#N)c2nc3ccccc3[nH]2)ccc1OCc1ccc(C(=O)O)o1,5,2,-2,-7,11,-31
COc1ccc(CCNS(=O)(=O)c2ccc(-c3ccc(=O)[nH]n3)o2)cc1OC,-7,0,-21,0,-1,-7
COc1cc(-c2nc(-c3ccc(NC(=O)c4ccc(Br)o4)cc3)no2)cc(OC)c1OC,9,-12,3,21*,2,49*
COc1cc(/C=N/NC(=O)Cc2csc(N3CCOCC3)n2)cc(OC)c1O,-2,-9,-12,15*,0,2
COc1cc(C(=S)N2CCOCC2)ccc1OC(=O)c1cc([N+](=O)[O-])c(C)c([N+](=O)[O-])c1,1,6,14,1,5,-5
CC(=O)C1=C(O)CCCC1=NCc1nc2ccccc2[nH]1,-1,1,10,-1,2,-4
COc1ccccc1CCC(=O)Oc1ccc(C#N)cc1OC,-1,x,x,-1,x,-6
CCC1(CC)NC(=O)N(CC(=O)OC(C)C(=O)Nc2ccc(NC(C)=O)cc2)C1=O (stereo unspecified),-3,2,-13,1,0,-5
O=[N+]([O-])c1ccc2nc(NN=Cc3ccc(O)cc3)sc2c1,7,x,x,23*,x,13
CCCc1nn(C)c(C(=O)Nc2cccc(CC)c2)c1Cl,-2,-10,11,12*,-2,3
O=[N+]([O-])c1ccc(N2CCN(S(=O)(=O)c3cnc[nH]3)CC2)cc1,4,-3,-2,10*,2,-10
Cc1c(C(=O)Nc2nccs2)sc2nc(-c3cccs3)cc(C(F)(F)F)c12,15,7,10,28*,2,-22
Cc1nn(-c2ccccc2)c(C)c1/C=N/NC(=O)CSc1nnc(SCc2ccccc2Cl)s1,-1,20,12,11*,-1,2
COc1cc2c(cc1OC)C(c1ccc(-c3ccc(Cl)c(Cl)c3)o1)=NCC2,21,-10,-2,-10,8,52*
Nc1n[nH]c(C2CC2)c1N=Nc1ccc(Cl)cc1,-2,-7,12,11*,-2,x
NC(=O)c1ccc(-c2noc(-c3ccccc3F)n2)cc1,1,x,-5,-2,x,6
O=S(=O)(c1ccc(Cl)cc1)N1CCN(C(=S)Nc2ccc(F)c(Cl)c2)CC1,3,2,9,18*,-6,3
CC(C)NC1CCC(Nc2ccnc3cc(Cl)ccc23)CC1 (stereo unspecified),3,x,x,-1,x,17*
COc1cccc(NC(=O)CN(C)C(=O)c2cccnc2Nc2cccc(C(F)(F)F)c2)c1,1,x,-12,35*,x,4
O=C(COc1ccc2c(c1)OCO2)Nc1nccs1,-2,-13,-8,-1,-3,5
COc1cc(C(=O)NNC(=O)CNC(=O)c2ccc(Br)o2)cc(OC)c1OC,-9,11,-1,1,-1,-5
Cc1ccc(S(=O)(=O)Nn2cnnc2)cc1,1,6,8,-1,-3,5
O=C(O)CN1C(=O)/C(=C\c2cccc(OCc3ccccc3F)c2)SC1=S,2,-4,6,31*,0,-16
Oc1ccc(Br)cc1-c1cc(-c2ccccc2F)[nH]n1,-2,4,19,10,3,15
Nc1ccc(C(=O)N/N=C/c2ccc(N3CCOCC3)s2)cc1,6,x,x,11*,x,-3
O/N=C/c1ccc2ccccc2n1,-6,8,-3,2,0,-5
COc1ccc(NC(=O)c2cccc(F)c2)cc1Cl,4,-4,-10,10*,-1,-4
CCc1ccc(NC(=O)N2CCCCCC2)cc1,0,11,7,2,-3,-1
